Rows were chosen to be rich in hits. Some 1.9% of all compounds tested hit in one or more screens of this group.
OPRM1-OPRD1 inv: inverse agonist of human OPRM1-OPRD1 heterodimerization; P35372+P41143; cell-based MOR-DOR heterodimer luminescence, inverse agonism; inhibition, % at 9.3 µM; 340,000 compounds, 0.21% hits; in the data active = inhibition above about 22%, passing the limit was not always enough
Target sequence (P35372 whole entry, looked up): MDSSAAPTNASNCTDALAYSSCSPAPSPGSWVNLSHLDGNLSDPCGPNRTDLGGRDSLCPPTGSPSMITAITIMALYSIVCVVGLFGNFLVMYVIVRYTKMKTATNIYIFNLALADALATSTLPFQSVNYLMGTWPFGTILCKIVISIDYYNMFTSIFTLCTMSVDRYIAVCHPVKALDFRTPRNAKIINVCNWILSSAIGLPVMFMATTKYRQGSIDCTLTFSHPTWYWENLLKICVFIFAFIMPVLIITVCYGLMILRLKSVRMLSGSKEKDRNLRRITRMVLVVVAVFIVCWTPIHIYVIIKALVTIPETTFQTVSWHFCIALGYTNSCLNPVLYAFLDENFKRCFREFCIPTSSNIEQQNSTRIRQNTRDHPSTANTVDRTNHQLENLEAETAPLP
Target sequence (P41143 whole entry, looked up): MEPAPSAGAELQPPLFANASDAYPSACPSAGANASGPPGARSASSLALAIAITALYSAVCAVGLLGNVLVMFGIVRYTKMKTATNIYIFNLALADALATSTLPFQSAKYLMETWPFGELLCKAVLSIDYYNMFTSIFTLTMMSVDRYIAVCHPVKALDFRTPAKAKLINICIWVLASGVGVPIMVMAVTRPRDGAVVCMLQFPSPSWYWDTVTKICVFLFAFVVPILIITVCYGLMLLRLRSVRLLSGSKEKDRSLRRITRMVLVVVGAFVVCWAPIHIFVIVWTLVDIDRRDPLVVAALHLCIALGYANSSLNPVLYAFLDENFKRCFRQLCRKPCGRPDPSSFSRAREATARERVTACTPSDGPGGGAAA
MOR-DOR ag-1: OPRM1-OPRD1 heterodimerization agonism. P35372+P41143. cells, luminescence. activation, % at 9.3 µM. 340,000 compounds, 0.3% hits. AID 504326
MsrA act: activators of bovine methionine sulfoxide reductase A; activation, % at 10.6 µM; purified bovine MsrA, absorbance read-out; 360,000 compounds, 0.3% hits; AID 602163; in the data active = activation above about 7.5%
HTR5A ag: HTR5A agonism, opioid heterodimer counter-screen. P47898. activation, % at 9.3 µM. AID 504692. HTR5A agonist assay, luminescence, cell-based. 340,000 compounds, 0.61% hits; in the data active = activation mostly above about 9.5%, no sharp cut-off; inactive = mostly below about 7.6%
MsrA inhibitor: inhibitors of bovine MsrA. purified bovine MsrA, absorbance read-out. inhibition, % at 15.5 µM. 360,000 compounds, 0.75% hits. AID 651718; in the data active = inhibition above about 4.5%
HTR5A inv ag: HTR5A inverse agonism, opioid heterodimer counter-screen | AID 504634 | HTR5A cell line, luminescence | inhibition, % at 9.3 µM | 340,000 compounds, 0.083% hits; in the data active = inhibition mostly above about 23%, no sharp cut-off; inactive = mostly below about 18%
MOR-DOR ag-2: promotes OPRM1-OPRD1 heterodimerization in HTR5A counter-screen. shares compounds with HTR5A ag. U2OS counter-screen cells, complementation luminescence, 3 h. activation, % at 9.3 µM. 800 compounds, 13% hits
HTR5A ag conf: confirmation of human HTR5A agonists. shares compounds with HTR5A ag. HTR5A agonist cell assay, luminescence. activation, % at 9.3 µM. 800 compounds, 17% hits. AID 504915; in the data active = activation above about 17%
Each line names hits and unclear results; the compound was inactive in the other large screens (follow-up assays come after a bar, where shown). Cut-off read from the data, not from the text of the source, unless noted: active = activation above about 18%; inactive = the rest.

Cc1ccc(-n2ncc3c(NCc4ccc5c(c4)OCO5)ncnc32)c(C)c1	HTR5A ag 15 | MOR-DOR ag-2 inactive | HTR5A ag conf inactive
Nc1[nH]c(C(=O)c2ccccc2)c(-c2ccc3c(c2)OCO3)c1C(=O)NCCc1c[nH]c2ccccc12	none (no result: OPRM1-OPRD1 inv, MOR-DOR ag-1, MsrA act, HTR5A ag, HTR5A inv ag)
Cn1c(=NC(=O)c2ccc(S(=O)(=O)N3CCCc4ccccc43)cc2)sc2cc(S(C)(=O)=O)ccc21	none
COC(=O)[C@@H](Cc1ccc(O)cc1)NC(=O)[C@H]1O[C@@H](n2cnc3c(=O)[nH]c(N)nc32)[C@H](O)[C@@H]1O	none (no result: OPRM1-OPRD1 inv, MOR-DOR ag-1, MsrA act, HTR5A ag, HTR5A inv ag)
COc1cccc(Nc2nc(CC(C)=O)ns2)c1	HTR5A ag 19 | MOR-DOR ag-2 inactive | HTR5A ag conf inactive
COc1ccc(C)cc1NC(=O)COC(=O)c1ccc2c(c1)OCCO2	HTR5A ag 19 | MOR-DOR ag-2 inactive | HTR5A ag conf inactive
O=C(NCCc1ccccc1)C1CCC(CNc2c(N3CCCCC3)c(=O)c2=O)CC1 (stereo not given)	none
Cn1c(CCNC(=O)c2ccccc2F)nnc1SCC(=O)Nc1nncs1	HTR5A ag 20 | MOR-DOR ag-2 inactive | HTR5A ag conf inactive
Clc1ccccc1CN1CCN(CCCc2ccccc2)CC1	none
CCc1c(-c2ccc(F)cc2)ncn1CCc1ccccc1OC	none (no result: OPRM1-OPRD1 inv, MOR-DOR ag-1, MsrA act, HTR5A ag, HTR5A inv ag)
O=C(CC1CC2CCC1C2)OCC(=O)c1c[nH]c2ccccc12 (stereo not given)	HTR5A ag 15 | MOR-DOR ag-2 inactive | HTR5A ag conf inactive
Cc1cc(C)c(C#N)c(SCC(=O)Nc2cccc(S(=O)(=O)N3CCCC3)c2)n1	HTR5A ag 15 | MOR-DOR ag-2 inactive | HTR5A ag conf inactive
O=C(NCCc1c[nH]c2ccccc12)C(=O)NCC1OCCCN1S(=O)(=O)c1ccc(F)cc1 (stereo not given)	HTR5A ag 16 | MOR-DOR ag-2 inactive | HTR5A ag conf 24
O=C(NN=Cc1ccc(F)cc1)C1CC1	none
O=[N+]([O-])c1cccc(I)c1	none (no result: OPRM1-OPRD1 inv, MOR-DOR ag-1, MsrA act, HTR5A ag, HTR5A inv ag)
Oc1cccc2ccc(Nc3ccccn3)nc12	HTR5A ag 16 | MOR-DOR ag-2 inactive | HTR5A ag conf inactive
CN(C)Cc1c(O)ccc2occ(C(=O)c3ccccc3)c12	HTR5A ag 19 | MOR-DOR ag-2 inactive | HTR5A ag conf 47
Nc1[nH]c(C(=O)c2ccccc2)c(-c2cccc3ccccc23)c1C(=O)NCc1ccc(Cl)cc1Cl	none (no result: OPRM1-OPRD1 inv, MOR-DOR ag-1, MsrA act, HTR5A ag, HTR5A inv ag)
CCCCOCC1CN(CCCC)S(=O)(=O)c2c(cccc2N2CCCC2)O1 (stereo not given)	none (no result: OPRM1-OPRD1 inv, MOR-DOR ag-1, MsrA act, HTR5A ag, HTR5A inv ag)
Cn1cnc([N+](=O)[O-])c1Sc1nc(N)nc2c1ncn2C1OC(CO)C(O)C1O (stereo not given)	none
C[C@H]1COc2cc(N3CCC[C@H]3CO)ccc2S(=O)(=O)N1	none (no result: OPRM1-OPRD1 inv, MOR-DOR ag-1, HTR5A ag, HTR5A inv ag)
C[C@H](CO)N1C[C@H](C)[C@@H](CN(C)C(=O)Cc2ccccc2)OCc2cn(nn2)CCCC1=O	none (no result: OPRM1-OPRD1 inv, MOR-DOR ag-1, MsrA act, HTR5A ag, HTR5A inv ag)
Cc1ccc(NCCCn2cnc(C(=O)Nc3ccc(C)c(C)c3)n2)cc1C	none
COc1cc(/C=N/Nc2nc(C)nc3c2cnn3-c2ccccc2)ccc1O	HTR5A ag 16 | MOR-DOR ag-2 inactive | HTR5A ag conf inactive
COC(=O)c1cc2c(c3c4cc(OC)ccc4n(S(=O)(=O)c4ccc(OC)cc4)c13)C(=O)N(Cc1ccccc1OC)C2	none (no result: OPRM1-OPRD1 inv, MOR-DOR ag-1, MsrA act, HTR5A ag, HTR5A inv ag)
O=C(c1ccc(CNS(=O)(=O)c2ccccc2)cc1)N1CCN(c2ccccn2)CC1	none
COC(=O)c1cc2c(c3c4ccccc4n(S(=O)(=O)c4ccc(C)cc4)c13)C(=O)N(Cc1ccccc1)C2	none (no result: OPRM1-OPRD1 inv, MOR-DOR ag-1, MsrA act, HTR5A ag, HTR5A inv ag)
CS(=O)(=O)C1=C(O)C(=O)N(CCCC(=O)O)C1c1ccccc1F (stereo not given)	HTR5A ag 16 | MOR-DOR ag-2 inactive | HTR5A ag conf inactive
COC(=O)c1ccc(Cn2cc(Cl)cn2)cc1	HTR5A ag 24 | MOR-DOR ag-2 inactive | HTR5A ag conf inactive
O=C(NCC1CCN(C(=O)C(=O)c2cc3ccccc3o2)CC1)c1ccncc1	none (no result: OPRM1-OPRD1 inv, MOR-DOR ag-1, MsrA act, HTR5A ag, HTR5A inv ag)
CC(C)Oc1ccc(C2CNC(=O)C2)cc1 (stereo not given)	HTR5A ag 23 | MOR-DOR ag-2 inactive | HTR5A ag conf 65
